Laboratory results as given in PubChem BioAssay (NCI).
The panel holds about 83,000 compounds, 20% with a hit somewhere; the sample as a whole holds those more often.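 For each line, cells grew in 96-well plates with the test compound present at a single concentration for 48 hours.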 Unmarked numbers belong to inactive results. Active and inactive are the calls of the source. How the source made its calls: active means growth percent below 10; inactive means the rest.

Assays:
Experiment in all cases: NCI-60 one-dose screen, 48 h (100 = growth as untreated, 0 = no growth, -100 = all killed)
Settings in all cases: 10 µM unless noted
NCI-H23 lung = test system: NCI-H23 lung
NCI-H226 lung = test system: NCI-H226 lung
NCI-H322M lung = test system: NCI-H322M lung
HOP-62 NSCLC = test system: HOP-62 NSCLC
NCI-H460 lung = test system: NCI-H460 lung
HOP-92 NSCLC = test system: HOP-92 NSCLC
NCI-H522 lung = test system: NCI-H522 lung
A549/ATCC NSCLC = test system: A549/ATCC NSCLC
786-0 renal = test system: 786-0 renal

SMILES | growth (NCI-H23 lung) | growth (NCI-H226 lung) | growth (NCI-H322M lung) | growth (HOP-62 NSCLC) | growth (NCI-H460 lung) | growth (HOP-92 NSCLC) | growth (NCI-H522 lung) | growth (A549/ATCC NSCLC) | growth (786-0 renal)
CC(C)n1nc(C#Cc2cccc(NC(=O)c3cccc(C(F)(F)F)c3)c2)c2c(N)ncnc21 | -3.4% (active) | -0.0561% (active) | -18.3% (active) | -37.9% (active) | 5.91% (active) | -33.7% (active) | -18.6% (active) | -14.4% (active) | -20.9% (active)
COc1cc(/C=C/C(=O)c2cccc(-n3cc(-c4ccc(Cl)cc4)[nH]c3=O)c2)cc(OC)c1OC | 52.3% | 81.4% | 92% | 86.4% | 54.7% | 51.5% | 16.5% | 88.6% | 82.2%
O=C1CSC(c2ccccc2O)N1c1nnc(Cn2cnnc2)o1 (stereo unspecified) | 77.3% | 78.5% | 87.3% | 78.7% | 86.9% | 53.9% | 98.1% | 97.7% | 25.8%
CCN(CC)CCNc1ccc(C)c2sc3cc(C)ccc3c(=O)c12 | 72.3% | 95.5% | 68.8% | 62.9% | 43% | 25.2% | 44.2% | 56.2% | 42.9%
Cc1nn(Cc2ccccc2)cc1C(=O)Nc1sc2c(c1C(N)=O)CCC(=O)C2 | 12.6% | 71.9% | 96.2% | 84.6% | 86% | 31.2% | -3.17% (active) | 84.7% | 70.1%
CC(C)n1nc(C#Cc2cccc(O)c2)c2c(N)ncnc21 | -28.4% (active) | -41.8% (active) | -30.3% (active) | -52.5% (active) | -5.33% (active) | -70.5% (active) | -44.5% (active) | -60% (active) | -72% (active)
CN1CCC(=C2c3ccccc3C=Cc3ccccc32)CC1 | 83.7% | 96% | 104% | 83.4% | 93.3% | 67% | 39% | 91.1% | 67.5%
COc1cc(C2CC(c3ccc(Nc4nc(Nc5ccc(F)cc5)nc(Nc5ccc(Cl)cc5)n4)cc3)=NN2C(C)=O)cc(OC)c1OC (stereo unspecified) | 68.8% | 67.9% | 84.8% | 72.3% | 77.9% | 51.8% | 73.8% | 50.8% | 87.2%
COC(=O)c1ccc2oc(NC(=O)c3ccc(N4CCOCC4)c([N+](=O)[O-])c3)nc2c1 | 93% | 90.5% | 92.6% | 82.3% | 105% | 84.9% | 91% | 98.7% | 108%
O=C1Nc2ccccc2SC1c1ccccc1Cl (stereo unspecified) | 102% | 104% | 95.6% | 96.3% | 116% | 69.2% | 103% | 90% | 97.5%
COc1ccc(-c2cn(-c3cccc(C(=O)/C=C/c4cc(OC)c(OC)c(OC)c4)c3)c(=O)[nH]2)cc1 | -2.28% (active) | 32.9% | 106% | 229% | -44.1% (active) | -3.4% (active) | -38.7% (active) | 46.4% | -89.4% (active)
CCCCCOC(=O)c1ccc(NC(=O)CNCC(C)C)cc1 | 99.4% | 84.7% | 91.9% | 85.1% | 103% | 53.8% | 70.1% | 88.4% | 99.9%
CCCCN(CCCC)CCCn1c(=O)c2sc3ncccc3c2n2nnc(-c3ccccc3)c12 | 101% | 105% | 103% | 105% | 105% | 74.8% | 89.5% | 102% | 108%
O=C(/C=C/C12c3ccccc3C(c3ccccc31)C1C(=O)NC(=O)C12)c1ccccc1 (stereo unspecified) | 6.51% (active) | 11% | 17.6% | 34.8% | 1.66% (active) | 3.17% (active) | 39.1% | 26.3% | 27.1%
CN=C1C=CC(=C(c2ccc(N(C)C)cc2)c2ccc(N(C)C)cc2)C=C1 | -8.66% (active) | 6.94% (active) | -25.8% (active) | -23.4% (active) | -49.4% (active) | -39.1% (active) | -36.8% (active) | -23.6% (active) | -63.1% (active)
Cc1ccc(/C(=N\N=C(N)N)c2ccccc2)cc1 | 16.6% | -4.14% (active) | 56.6% | -30.4% (active) | 2.74% (active) | 27.3% | -11.8% (active) | 16.9% | -70.3% (active)
O=S(=O)(Nc1ccsc1-c1nc(-c2ccccc2)no1)c1cc(Cl)cc(Cl)c1 | 94.4% | 98.6% | 95.4% | 76.2% | 100% | 83.5% | 77.3% | 90% | 98.5%
Cc1cc(C(c2ccccc2)c2ccccc2)ccc1NS(=O)(=O)c1ccccc1 | 86.2% | 102% | 119% | 110% | 93.2% | 95.8% | 83.7% | 87.9% | 102%
CCN(CCO)CC(=O)c1cc(Cl)cc(Cl)c1Cl | 96.6% | 88.6% | 101% | 94.8% | 105% | 89.4% | 67.6% | 96.1% | 98.1%
O=S(=O)(Cc1ccccc1)c1nc2ccccc2s1 | 56.3% | 82.9% | 93.8% | 105% | 103% | 33.7% | 13.2% | 98.4% | 88.9%
NS(=O)(=O)c1cnccc1-n1ccc(=O)c(S(N)(=O)=O)c1 | 91.4% | 84.1% | 94.2% | 85.6% | 109% | 80.9% | 9.19% (active) | 33.9% | 97.5%
COc1cc(/C=C2\C=C(c3ccccc3)N(CCc3ccccc3)C2=O)cc(OC)c1OC | 74.1% | 67.6% | 70.1% | 61.6% | 76.1% | 41.3% | 65.7% | 70.4% | 11.7%
COC(=O)CCCNC(=O)C(=O)c1c(O)c(O)c(C(C)C)c2cc(C)c(-c3c(C)cc4c(C(C)C)c(O)c(O)c(C(=O)C(=O)NCCCC(=O)OC)c4c3O)c(O)c12 | 11.8% | -17.2% (active) | 29.6% | 13% | 0.963% (active) | -0.407% (active) | -38.9% (active) | -6.82% (active) | 4.56% (active)
O=c1cc(-c2ccc(OCc3ccccc3)cc2)oc2c(I)c(OCc3ccccc3)cc(OCc3ccccc3)c12 | 103% | 90% | 96.6% | 125% | 99.2% | 108% | 91.5% | 96.4% | 96.8%
CN(C)c1ccc2cc(-c3ccc(Cl)c(Cl)c3)c(N)nc2c1 | 15.4% | 42.3% | 54.6% | 66.2% | 27.6% | 28% | 22% | 32.9% | 55.4%
OC(c1cccc(OCc2ccccc2)c1)c1nnc(-c2ccccc2)o1 (stereo unspecified) | 83% | 66.9% | 120% | 107% | 96% | 80.9% | 79.2% | 95.1% | 100%
CCOc1ccc(S(=O)(=O)c2ccc(C)cc2)c2c1no[n+]2[O-] | 82.4% | 77.2% | 92.7% | 101% | 86.4% | 36.5% | 57.1% | 97.2% | 79.6%
CN1C(=O)CCC(N2C(=O)c3cccc(NCCOCCOCCNC(=O)c4cc5c(o4)C(=O)c4ccccc4C5=O)c3C2=O)C1=O (stereo unspecified) | -52.7% (active) | -72.1% (active) | -93% (active) | -59.1% (active) | -73.1% (active) | 65% | -35% (active) | -45% (active) | 8.13% (active)
C=C(C)C1CCC(=C)C2CCC3(C)OC12/C=C(/COC(C)=O)CCC3O (stereo unspecified) | 111% | 102% | 97.9% | 103% | 104% | 60.6% | 93.3% | 74.2% | 106%
